Results filed as inconclusive are left out. Entries that show only a call come without a potency. Values without a mark were called inactive. The source made the active and inactive calls. Unless noted, the call rests on the fitted dose curve; in most records, active means well fitted inhibition curve with a large enough effect; inconclusive means small, poorly fitted or top-dose-only effect; inactive means flat fitted curve, though single readings scatter.
Experiments:
7G8 = assay: qHTS profiling for inhibitors of Plasmodium falciparum proliferation (AID 504749); further: nearly all actives have a fitted effect of over 60% in size; further: potency means the concentration at half of the fitted maximal effect; settings: P. falciparum in erythrocytes, SYBR Green DNA, 72 h; series mostly up to 28.7 µM
In short: (§1)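 In a 72 h erythrocytic culture (37 C, humidified, 5% CO2) at 2.5% hematocrit and 0.3% starting parasitemia, compounds were tested; SYBR Green I in detergent lysis buffer stained parasite DNA overnight.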

AA1029 = assay: as above; settings: P. falciparum in erythrocytes, SYBR Green DNA, 72 h; series mostly up to 28.7 µM
In short: as §1

CP211 = assay: as above; settings: P. falciparum in erythrocytes, SYBR Green DNA, 72 h; series mostly up to 28.7 µM
In short: as §1

CP215 = assay: as above; settings: P. falciparum in erythrocytes, SYBR Green DNA, 72 h; series mostly up to 28.7 µM
In short: as §1

CP217 = assay: as above; settings: P. falciparum in erythrocytes, SYBR Green DNA, 72 h; series mostly up to 28.7 µM
In short: as §1

CP252 = assay: as above; settings: P. falciparum in erythrocytes, SYBR Green DNA, 72 h; series mostly up to 28.7 µM
In short: as §1

CP260 = assay: as above; settings: P. falciparum in erythrocytes, SYBR Green DNA, 72 h; series mostly up to 28.7 µM
In short: as §1

CP286 = assay: as above; settings: P. falciparum in erythrocytes, SYBR Green DNA, 72 h; series mostly up to 28.7 µM
In short: as §1

CP297 = assay: as above; settings: P. falciparum in erythrocytes, SYBR Green DNA, 72 h; series mostly up to 28.7 µM
In short: as §1

CP315 = assay: as above; settings: P. falciparum in erythrocytes, SYBR Green DNA, 72 h; series mostly up to 28.7 µM
In short: as §1

DIV17 = assay: as above; settings: P. falciparum in erythrocytes, SYBR Green DNA, 72 h; series mostly up to 28.7 µM
In short: as §1

DIV30 = assay: as above; settings: P. falciparum in erythrocytes, SYBR Green DNA, 72 h; series mostly up to 28.7 µM
In short: as §1

ECU = assay: as above; settings: P. falciparum in erythrocytes, SYBR Green DNA, 72 h; series mostly up to 28.7 µM
In short: as §1

FAB9 = assay: as above; settings: P. falciparum in erythrocytes, SYBR Green DNA, 72 h; series mostly up to 28.7 µM
In short: as §1

N140 = assay: as above; settings: P. falciparum in erythrocytes, SYBR Green DNA, 72 h; series mostly up to 28.7 µM
In short: as §1

PC15 = assay: as above; settings: P. falciparum in erythrocytes, SYBR Green DNA, 72 h; series mostly up to 28.7 µM
In short: as §1

TAB109 = assay: as above; settings: P. falciparum in erythrocytes, SYBR Green DNA, 72 h; series mostly up to 28.7 µM
In short: as §1

TAB165 = assay: as above; settings: P. falciparum in erythrocytes, SYBR Green DNA, 72 h; series mostly up to 28.7 µM
In short: as §1

[1] = NFAT Signaling Pathway (AID 444; active means well fitted curve in either direction with a large enough effect, not every such curve was filed as active;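 further: carbachol stimulus at about its EC50 of 1 µM final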); settings: Jurkat NFAT-bla M1, carbachol, beta-lactamase ratio, 5 h
In short: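 Read-out: CCF4 FRET ratio (460 nm/530 nm) after 1 h RT dye loading, used for %activity and AC50 from titration series. Cells: Jurkat NFAT-β-lactamase/M1 line, treated with compound plus 1 uM carbachol for 5 h, 37 °C.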

[2] = molecular target: 3',5'-cyclic-AMP phosphodiesterase 4B (Homo sapiens) (UniProt Q07343); assay: qHTS Assay for Inhibitors of PDE-IV (AID 607; active means well fitted activation curve with a large enough effect in the main read-out, with a control signal flat, not every such curve was filed as active); settings: HEK293 ACTOne CNG channel cells, membrane potential fluorescence; series mostly up to 22.9 µM
Chain of 3',5'-cyclic-AMP phosphodiesterase 4B (Homo sapiens) (Q07343 whole entry, looked up): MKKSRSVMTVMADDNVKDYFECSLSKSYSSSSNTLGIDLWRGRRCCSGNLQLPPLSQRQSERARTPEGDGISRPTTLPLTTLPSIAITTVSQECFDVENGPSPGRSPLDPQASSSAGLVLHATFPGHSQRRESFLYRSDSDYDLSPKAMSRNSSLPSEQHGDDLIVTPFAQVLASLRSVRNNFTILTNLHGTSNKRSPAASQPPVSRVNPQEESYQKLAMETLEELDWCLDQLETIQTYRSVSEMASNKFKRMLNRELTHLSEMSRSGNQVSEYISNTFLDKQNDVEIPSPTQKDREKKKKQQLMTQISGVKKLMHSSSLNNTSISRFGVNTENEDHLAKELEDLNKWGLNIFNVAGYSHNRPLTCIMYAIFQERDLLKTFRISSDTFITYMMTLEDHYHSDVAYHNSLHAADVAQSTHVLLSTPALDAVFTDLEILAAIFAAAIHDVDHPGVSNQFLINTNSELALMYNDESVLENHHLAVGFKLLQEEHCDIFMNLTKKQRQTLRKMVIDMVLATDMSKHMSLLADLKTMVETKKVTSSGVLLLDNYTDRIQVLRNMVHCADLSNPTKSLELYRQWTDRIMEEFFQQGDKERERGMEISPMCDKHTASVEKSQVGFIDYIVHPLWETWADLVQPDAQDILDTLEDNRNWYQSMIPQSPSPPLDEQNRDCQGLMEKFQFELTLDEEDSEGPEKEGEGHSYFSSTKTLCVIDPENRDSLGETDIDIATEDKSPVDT
In short: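 ACTOne HEK293 cells carry a modified cAMP-gated CNG channel and express endogenous PDE4; plated 1000 cells/well, compounds up to 22.9 uM final. Membrane-potential dye fluorescence (ex 535/em 590) was read; parental cells received 10 uM forskolin + 100 uM RO 20-1724.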

[3] = at 7.69 µM (top of the series) unless noted

Compound: CO[C@H]1/C=C/O[C@@]2(C)Oc3c(C)c(O)c4c(O)c(c(/C=N\N5CCN(C6CCCC6)CC5)c(O)c4c3C2=O)NC(=O)/C(C)=C\C=C\[C@H](C)[C@H](O)[C@@H](C)[C@@H](O)[C@@H](C)[C@H](OC(C)=O)[C@@H]1C
- Potency (7G8): 141 nM (active)
- Potency (AA1029): 1260 nM (active)
- Potency (CP211): 4260 nM (active)
- Potency (CP215): 4260 nM (active)
- Potency (CP217): 1410 nM (active)
- Potency (CP252): 1410 nM (active)
- Potency (CP260): 1000 nM (active)
- Potency (CP286): 2240 nM (active)
- Potency (CP297): 1690 nM (active)
- Potency (CP315): 4780 nM (active)
- Potency (DIV17): 601 nM (active)
- Potency (DIV30): 849 nM (active)
- Potency (ECU): 199 nM (active)
- Potency (FAB9): 10000 nM (active)
- Potency (N140): 141 nM (active)
- Potency (PC15): 794 nM (active)
- Potency (TAB109): 1260 nM (active)
- Potency (TAB165): 158 nM (active)

Compound: C[C@@]12C(=O)OC(=O)[C@]1(C)[C@H]1CC[C@@H]2O1
- activity change, negative = inhibition [1, 3]: -99.7% [at 17.2 µM] (active)
- Potency (7G8): 2820 nM (active)
- Potency (AA1029): 3160 nM (active)
- Potency (CP211): 5100 nM (active)
- Potency (CP215): 2280 nM (active)
- Potency (CP217): 2510 nM (active)
- Potency (CP252): 3980 nM (active)
- Potency (CP260): 631 nM (active)
- Potency (CP286): 2820 nM (active)
- Potency (CP297): 3220 nM (active)
- Potency (CP315): 5730 nM (active)
- Potency (DIV17): 2030 nM (active)
- Potency (DIV30): 5730 nM (active)
- Potency (ECU): 3550 nM (active)
- Potency (FAB9): inactive
- Potency (N140): 4470 nM (active)
- Potency (PC15): 3980 nM (active)
- Potency (TAB109): 2820 nM (active)
- Potency (TAB165): 2000 nM (active)

Compound: N=C1Sc2ccccc2C2=NCCCN12
- Potency [2]: inactive

Compound: CN1C(=O)CCC1c1cccnc1 (stereo not given)
- Potency (7G8): inactive
- Potency (AA1029): inactive
- Potency (CP211): inactive
- Potency (CP215): inactive
- Potency (CP217): inactive
- Potency (CP252): inactive
- Potency (CP260): inactive
- Potency (CP286): inactive
- Potency (CP297): inactive
- Potency (CP315): inactive
- Potency (DIV17): inactive
- Potency (DIV30): inactive
- Potency (ECU): inactive
- Potency (FAB9): inactive
- Potency (N140): inactive
- Potency (PC15): inactive
- Potency (TAB109): inactive
- Potency (TAB165): inactive

Compound: O=C(Cc1ccc(Cl)c(Cl)c1)OCCN1CCCC1
- activity change, negative = inhibition [1, 3]: -14.7% [at 38 µM]
- Potency [2]: inactive

Compound: NCCC(=O)NCCc1cnc[nH]1
- activity change, negative = inhibition ([1]; at 17.2 µM (top of the series)): -0.872%
- activity change, negative = inhibition ([1]; at 38 µM (top of the series)): 2.63%
- Potency [2]: inactive

Compound: CN=C(N)NCCCC(N)C(=O)O (stereo not given)
- Potency (7G8): inactive
- Potency (AA1029): inactive
- Potency (CP211): inactive
- Potency (CP215): inactive
- Potency (CP217): inactive
- Potency (CP252): inactive
- Potency (CP260): inactive
- Potency (CP286): inactive
- Potency (CP297): inactive
- Potency (CP315): inactive
- Potency (DIV17): inactive
- Potency (DIV30): inactive
- Potency (ECU): inactive
- Potency (FAB9): inactive
- Potency (N140): inactive
- Potency (PC15): inactive
- Potency (TAB109): inactive
- Potency (TAB165): inactive

Compound: C=C1/C(=C\C=C2/CCC[C@]3(C)[C@@H]([C@H](C)CCCC(C)(C)O)CC[C@@H]23)C[C@@H](O)C[C@@H]1O
- Potency (AA1029): inactive
- Potency (CP211): inactive
- Potency (CP215): inactive
- Potency (CP217): inactive
- Potency (CP252): inactive
- Potency (CP260): inactive
- Potency (CP286): inactive
- Potency (CP297): inactive
- Potency (CP315): inactive
- Potency (FAB9): inactive
- Potency (N140): inactive
- Potency (PC15): inactive
- Potency (TAB165): inactive

Compound: N=C(N)SCCc1cccc(CCSC(=N)N)c1
- Potency [2]: inactive

Compound: NCCNC(=O)c1ccc(Cl)cc1
- activity change, negative = inhibition [1, 3]: 9.25% [at 38 µM]
- Potency [2]: inactive
